# Assay outcomes as filed in PubChem BioAssay.
# Many of the other results were omitted from the sample, so hits are more common in it than they were.
# Methyltransferases: Primary Screen for Target Class Profiling of Small Molecule Inhibitors of Methyltransferases; purified enzyme, MTase-Glo SAH luminescence; stronger effect = lower value; calls only at 40 µM; 25,000 tested, 3.9% active; call rule not given here
#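 Each enzyme was assayed with SAM and its substrate. SAH formation detected by MTase-Glo luminescence; single-point 40 uM screen[…].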
# * hit, by the source's call; i = inactive; + = active, no number; ! = not confirmed by another sample. % is scaled to controls: 0 for no effect and ±100 for the full control effect.
SMILES,Methyltransferases
COc1ccc(C(=O)N2CCN(c3cc(-c4cccs4)[nH]n3)CC2)cc1OC,i
CCOC(=O)c1cc2n(n1)CC(C)(C(=O)NCc1ccccc1OC)N(CCc1ccc(Cl)cc1)C2=O (centres undefined),i
Cc1cc(Nc2nc(N[C@@H](C)c3ccc(F)cc3)c(C#N)cc2F)n[nH]1,+!
O=C(c1cc(F)ccc1F)N1CCCCC1c1nc(-c2cnccn2)n[nH]1 (centres undefined),i
CC(C)Cn1c(=O)c2ccc(C(=O)NC3CCCCC3)cc2n2c(=O)n(C)nc12,i
CCc1ccc(N2C(=O)c3cc4occc4n3CC2(C)C(=O)NC2CCCCC2)cc1 (centres undefined),i
Cc1ccc(NC(=O)CSc2nnc3n(C)c(=O)c4ccc(C(=O)NC5CCCC5)cc4n23)cc1F,i
O=C(Cn1c(=O)oc2cc(S(=O)(=O)NC3CCCC3)ccc21)N1CCCC1,i
COc1cccc(Cn2nc3n(CC(C)C)c(=O)c4ccc(C(=O)NC5CCCCC5)cc4n3c2=O)c1,i
CC(C)=C1CC2C(CCC2(C)O)C(C)(O)CC1=O (centres undefined),+
NC(=O)c1cccc2cn(-c3ccc(C4CCCNC4)cc3)nc12 (centres undefined),+
C=C1C(=O)OC2C3=C(C)C(=O)CC3C(C)CC(O)C12 (centres undefined),i
CN1c2cc(C(=O)NC3CCCCCC3)ccc2C(=O)N2CCCC21 (centres undefined),i
COc1cc(N2CCN(C)CC2)ccc1Nc1nccc(-c2cn(C)c3cnccc23)n1,i
CCCC1c2cccn2CCN1C(=O)Nc1ccccc1C(F)(F)F (centres undefined),+
COc1ccc(CN2C(=O)CSc3c(c4ccccc4n3C)C2C(=O)NCCCOC(C)C)cc1 (centres undefined),i
O=C(O)CCc1ccc(NCc2cccc(Oc3ccccc3)c2)cc1,i
CC(=O)Nc1c2n(c3ccc(F)cc13)CC(C)(C(=O)NC1CCCC1)N(Cc1ccc(F)cc1)C2=O (centres undefined),i
Cc1cc(C)c(S(=O)(=O)NCCn2c(-c3ccccc3)nc3ccccc32)cc1C,i
O=C(Cn1c(=O)oc2cc(S(=O)(=O)N3CCCC3)ccc21)Nc1nccs1,i
CC(C)Oc1ccc(CN2C(=O)c3cc(-c4ccccc4)nn3CC2(C)C(=O)NCc2ccccc2)cc1 (centres undefined),i
COC(=O)c1ccc([C@@H]2Nc3c(Cl)cccc3[C@@H]3C=CC[C@@H]32)cc1,i
c1nc(NCC2CCOC2)c2cc(-c3ccc4c(c3)OCO4)ccc2n1 (centres undefined),+
Cc1ccc(CN2CCC3(CC2)CC(c2ccccc2)C(=O)N3C)cc1F (centres undefined),i
O=C(O)c1cc(N(Cc2ccc(C3CCCCC3)cc2)C(=O)c2ccc(Oc3ccccc3)cc2)ccc1O,+
SMILES,Methyltransferases
CCCN1C(=O)c2c(C(=O)NCCc3cccs3)ncn2CC1(C)C(=O)NCc1ccc(F)cc1 (centres undefined),i
COc1ccc(CN2C(=O)c3cc4ccccc4n3CC2(C)C(=O)NC2CCCCC2)cc1 (centres undefined),i
Nc1ncnc2c1c(-c1ccc(Oc3ccccc3)cc1)nn2[C@@H]1CCCNC1,+
CCCn1c(=O)c2ccc(C(=O)NC(C)CC)cc2n2c(SCC(=O)NC(C)(C)C)nnc12 (centres undefined),i
CC(=O)Nc1c2n(c3ccccc13)CC(C)(C(=O)NCCC(C)C)N(Cc1cccc(Cl)c1)C2=O (centres undefined),i
CCOC(=O)c1cc2n(n1)CC(C)(C(=O)NCc1ccccc1)N(c1ccc(F)cc1)C2=O (centres undefined),i
CC1(C(=O)NC2CCCCCC2)Cn2nc(-c3ccco3)cc2C(=O)N1Cc1cccc(Cl)c1 (centres undefined),i
CCCc1nc(CN(CC)C(=O)c2ccc(NC(=O)C3CCC3)cc2)no1,i
CSc1ccc(CCNC(=O)CCn2ccc3cc(S(=O)(=O)N4CCCC4)ccc32)cc1,i
CCc1cc2c(cc3n2CC(C)(C(=O)NC2CCCCCC2)N(CCN2CCOCC2)C3=O)s1 (centres undefined),i
CC(C)CNC(=O)c1ccc2c(=O)n(Cc3ccccc3)c3nn(CC(=O)NC(C)C)c(=O)n3c2c1,i
CCC(C)NC(=O)c1ccc2c(=O)n(C(C)C)c3nn(CC(=O)c4cccc(OC)c4)c(=O)n3c2c1 (centres undefined),i
COc1ccc(OC)c(NC(=O)c2sc(=S)n3c2[nH]c(=O)c2ccc(Cl)cc23)c1,+
O=C(CCC1CCN(S(=O)(=O)c2ccccc2)CC1)NCCCN1CCCC1=O,i
C=C[C@H]1[C@H](O[C@@H]2O[C@H](CO)[C@@H](O)[C@H](O)[C@H]2O)OC=C(C(=O)OC)[C@H]1CCO,+
O=C(/C=C/c1ccc(O)c(O)c1)OCCc1ccccc1,i
